Among the data in PubChem BioAssay (EPA / NIEHS) are outcome and AC50 values, retold here.

The structures appear in SMILES notation. Activity calls are given as the source filed them. How the source made its calls: active means hit-call score of the fitted dose curve at least 0.9, where 1 is the maximum; inactive means score below 0.9.

Assay [1] in a line: ATG_GLI_CIS: Attagene CIS-FACTORIAL HepG2 Assay for human Zinc Finger Protein GLI1 (AID 2282945). The conditions noted are these: HepG2, Attagene cis-factorial reporter mRNA, GLI element; actives raise or lower the signal. In a few lines: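 Transiently transfected HepG2 cells report endogenous transcription factor activity via cis-element-driven reporter units. After 24 h compound exposure, reporter mRNA was measured by RT-PCR with capillary electrophoresis; bidirectional fitting against DMSO baseline.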

Assay [2] in a line: ATG_GRE_CIS: Attagene CIS-FACTORIAL HepG2 Assay for human Glucocorticoid Response Elements (GRE) (AID 2282947). The conditions noted are these: HepG2 GRE cis-reporter, Attagene multiplex mRNA; actives raise or lower the signal. The procedure, abridged: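 Endogenous transcription factor activity is read through cis-element reporter constructs transiently transfected into HepG2 cells. After 24 h treatment, labelled RT-PCR products are resolved by capillary electrophoresis; DMSO sets baseline for bidirectional curve fitting.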

The nature of assay [3]: ATG_ISRE_CIS: Attagene CIS-FACTORIAL HepG2 Assay for human Interferon Regulatory Factor 1 (IRF1) binding to an Interferon-Stimulated Response Element (ISRE) (AID 2282948). Conditions: HepG2 ISRE cis-reporter (Attagene), mRNA transcription readout; actives raise or lower the signal. In a few lines: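 Transfected HepG2 (multiple reporter transcription units, cis elements) dosed 24 h. RNA → oligo(dT) RT → PCR → 6-FAM primer extension → HpaI → CE. DMSO = negative control/baseline.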

Assay [4] can be described thus: ATG_M_32_CIS: Attagene CIS-FACTORIAL HepG2 Assay for M32 Transcription Factor (Internal Marker) (AID 2282949).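 Further: background control marker of the multiplexed CIS panel rather than a real target.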 Conditions: HepG2 Attagene cis-factorial M32 reporter, mRNA; actives raise or lower the signal. The procedure, abridged: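 Internal background marker read-out: RT-PCR/capillary electrophoresis fluorescence of reporter transcripts from transiently transfected HepG2 cells after 24 h chemical exposure. Activity fitted bidirectionally relative to DMSO negative control.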

Assay [5] in a line: ATG_M_06_CIS: Attagene CIS-FACTORIAL HepG2 Assay for M06 Transcription Factor (Internal Marker) (AID 2282950). The conditions noted are these: HepG2 Attagene CIS-FACTORIAL M06 internal marker reporter; actives raise or lower the signal. In a few lines:
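Read-out is fluorescence of labelled reporter cDNA fragments resolved by capillary electrophoresis after RT-PCR. Cells: HepG2 carrying transfected cis-promoter reporter units, treated 24 h. Gain or loss of signal fitted relative to DMSO.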

In assay [6] the target is Hepatocyte nuclear factor 6 (Homo sapiens) (UniProt Q9UBC0). Nature of the assay: ATG_HNF6_CIS: Attagene CIS-FACTORIAL HepG2 Assay for human Hepatocyte Nuclear Factor 6 (HNF6) (AID 2282952). The conditions noted are these: HepG2 Attagene cis-factorial HNF6 reporter transcription; actives raise or lower the signal. The procedure, abridged:
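HepG2 cells transiently transfected with cis-element-driven multiple reporter transcription units, dosed 24 h; reporter mRNA quantified by RT-PCR, FAM primer extension, HpaI digestion and capillary electrophoresis; bidirectional fit versus DMSO baseline.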

Assay [7] addresses Heat shock factor protein 1 (Homo sapiens) (UniProt Q00613). Nature of the assay: ATG_HSE_CIS: Attagene CIS-FACTORIAL HepG2 Assay for human Heat Shock Transcription Factor 1 (HSE) (AID 2282953). The conditions noted are these: HepG2 HSE cis-reporter, Attagene RNA transcription; actives raise or lower the signal. In a few lines: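 HepG2, transient MRTU transfection, cis-promoter reporters (endogenous TF activity). 24 h compound. RNA → oligo(dT) RT → PCR → 6-FAM primer extension → HpaI cut → CE. Bidirectional fit vs DMSO.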

Assay [8] in a line: ATG_MRE_CIS: Attagene CIS-FACTORIAL HepG2 Assay for human Metal Responsive Element (MRE) (AID 2282954). The conditions noted are these: HepG2 MRE cis-reporter transcription, Attagene multiplex; actives raise or lower the signal. The procedure, abridged: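 Fluorescent reporter fragments separated by capillary electrophoresis give mRNA induction for the MRE unit after 24 h treatment of transfected HepG2 cells. Endogenous transcription-factor activity is read; DMSO serves as negative control and baseline.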

Assay [9] has as its target Paired box protein Pax-6 (Homo sapiens) (UniProt P26367). Description: ATG_Pax6_CIS: Attagene CIS-FACTORIAL HepG2 Assay for human Paired Box 6 (PAX6) (AID 2282956). The conditions noted are these: HepG2 CIS-FACTORIAL PAX6 reporter transcription, RNA readout; actives raise or lower the signal. The procedure, abridged: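 Transient MRTU transfection of HepG2 → compound exposure 24 h → TriZol RNA, oligo(dT) RT → PCR, 6-FAM primer extension, HpaI cut → capillary electrophoresis; activity fitted both directions against DMSO.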

The nature of assay [10]: ATG_PXRE_CIS: Attagene CIS-FACTORIAL HepG2 Assay for human Pregnane X Receptor Element (PXRE) (AID 2282957). Conditions: HepG2 Attagene CIS-FACTORIAL PXRE reporter, mRNA; actives raise or lower the signal. In a few lines: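 HepG2 cells transiently transfected with cis-regulated multiple reporter transcription units; endogenous factor activity measured as reporter mRNA 24 h after dosing. RT-PCR, fluorescent primer extension, HpaI digestion, capillary electrophoresis; bidirectional fit versus DMSO baseline.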

Assay [11] is described as follows: ATG_PPRE_CIS: Attagene CIS-FACTORIAL HepG2 Assay for human Peroxisome Proliferator-activated Response Element (PPRE) (AID 2282958). Conditions: HepG2 PPRE cis-element reporter, Attagene transcription factor profiling; actives raise or lower the signal. The procedure, abridged: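 Multiplexed reporter transcription units under cis-regulatory promoters were transfected into HepG2 cells to capture endogenous factor activity. A 24 h incubation preceded RNA isolation and fluorescent RT-PCR fragment analysis.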

The nature of assay [12]: ATG_RORE_CIS: Attagene CIS-FACTORIAL HepG2 Assay for human RAR-related Orphan Receptor Element (RORE) (AID 2282959). The conditions noted are these: HepG2 Attagene cis-factorial RORE reporter, mRNA; actives raise or lower the signal. In a few lines:
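Fluorescence intensity of reporter-specific cDNA fragments, separated by capillary electrophoresis, gives the signal. Source: HepG2 liver cells transiently transfected with cis-element reporters and exposed 24 h; DMSO-normalized bidirectional fit.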

The nature of assay [13]: ATG_Sox_CIS: Attagene CIS-FACTORIAL HepG2 Assay for human SRY-box transcription factor (SOX) (AID 2282960). Conditions: HepG2 Attagene cis-factorial SOX reporter, mRNA; actives raise or lower the signal. The procedure, abridged:
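After 24 h of chemical treatment, transfected HepG2 reporter cells are lysed for total RNA. Transcript levels come from RT-PCR with labelled primer extension and capillary electrophoresis, analysed bidirectionally versus DMSO.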

The target of assay [14] is Transcription factor Sp1 (Homo sapiens) (UniProt P08047). Description: ATG_Sp1_CIS: Attagene CIS-FACTORIAL HepG2 Assay for human Specificity Protein 1 (Sp1) (AID 2282961). Conditions: HepG2 Sp1 cis-reporter transcription, actives raise or lower the signal. The procedure, abridged: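 Sp1-driven reporter mRNA, read as capillary electrophoresis fluorescence after RT-PCR, in transiently transfected HepG2 cells dosed for 24 h; signal change in either direction relative to DMSO.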

Assay [15] in a line: ATG_SREBP_CIS: Attagene CIS-FACTORIAL HepG2 Assay for human Sterol Regulatory Element Binding (SREBP) (AID 2282962). Conditions: HepG2 Attagene cis-factorial SREBP reporter, mRNA; actives raise or lower the signal. The procedure, abridged:
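Transfected HepG2 (cis-regulated reporter library, endogenous TFs) → compound 24 h → total RNA → oligo(dT) RT → reporter-specific PCR → FAM primer extension, HpaI cut → CE fluorescence. Fit bidirectional vs DMSO.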

Assay [16] has as its target Signal transducer and activator of transcription 3 (Homo sapiens) (UniProt P40763). Nature of the assay: ATG_STAT3_CIS: Attagene CIS-FACTORIAL HepG2 Assay for human Signal Transducer and Activator of Transcription 3 (STAT3) (AID 2282963). The conditions noted are these: HepG2, Attagene cis-factorial STAT3 reporter transcription; actives raise or lower the signal. In a few lines: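 Values derive from bidirectional fits relative to DMSO of reporter mRNA levels, measured by RT-PCR with capillary electrophoresis, in HepG2 cells carrying transiently transfected cis-regulated reporter units and exposed 24 h.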

Assay [17] can be described thus: ATG_TA_CIS: Attagene CIS-FACTORIAL HepG2 Assay for human TA Basal Promoter (AID 2282964). Conditions: HepG2 Attagene CIS-factorial TA basal promoter reporter; actives raise or lower the signal. The procedure, abridged: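 Read-out: fluorescent reporter-transcript fragments resolved by capillary electrophoresis after RT-PCR and HpaI digestion. Source: HepG2 cells carrying transiently transfected multi-reporter cis constructs, treated 24 h. Endpoint fitted bidirectionally relative to DMSO.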

The target of assay [18] is Hypoxia-inducible factor 1-alpha (Homo sapiens) (UniProt Q16665). Description: ATG_HIF1a_CIS: Attagene CIS-FACTORIAL HepG2 Assay for human Hypoxia Inducible Factor 1 (HIF1A) (AID 2282951). The conditions noted are these: HepG2 Attagene cis-factorial HIF1a reporter transcription; actives raise or lower the signal. The procedure, abridged: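 In this multiplexed cell assay, HepG2 cells bearing transfected cis reporters are dosed for 24 h and reporter mRNA is read by RT-PCR plus capillary electrophoresis; signal increases and decreases are both scored against DMSO.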

Assay [19] is described as follows: ATG_PBREM_CIS: Attagene CIS-FACTORIAL HepG2 Assay for human Phenobarbital-responsive Enhancer Module (PBREM) (AID 2282955). Conditions: HepG2 PBREM cis-reporter, Attagene multiplexed transcription; actives raise or lower the signal. In a few lines:
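After a 24 h incubation with test chemical, transfected HepG2 cells yield total RNA; reporter-specific RT-PCR products are fluorescently labelled, HpaI-digested and resolved by capillary electrophoresis against ROX size standards.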

Sequence of Hepatocyte nuclear factor 6 (Homo sapiens) (Q9UBC0 whole entry, looked up): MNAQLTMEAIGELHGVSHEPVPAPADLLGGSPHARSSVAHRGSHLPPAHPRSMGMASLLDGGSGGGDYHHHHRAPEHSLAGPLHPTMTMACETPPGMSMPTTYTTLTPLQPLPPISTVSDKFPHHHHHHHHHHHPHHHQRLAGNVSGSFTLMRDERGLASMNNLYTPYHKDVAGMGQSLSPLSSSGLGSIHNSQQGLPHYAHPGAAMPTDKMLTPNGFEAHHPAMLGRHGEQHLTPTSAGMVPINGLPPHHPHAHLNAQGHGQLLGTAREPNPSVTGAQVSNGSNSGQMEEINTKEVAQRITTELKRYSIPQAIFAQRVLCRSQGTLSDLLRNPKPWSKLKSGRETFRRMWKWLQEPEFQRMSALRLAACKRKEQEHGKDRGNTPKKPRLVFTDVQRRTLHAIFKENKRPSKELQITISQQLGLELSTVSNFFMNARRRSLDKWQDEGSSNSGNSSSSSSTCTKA
Sequence of Signal transducer and activator of transcription 3 (Homo sapiens) (P40763 whole entry, looked up): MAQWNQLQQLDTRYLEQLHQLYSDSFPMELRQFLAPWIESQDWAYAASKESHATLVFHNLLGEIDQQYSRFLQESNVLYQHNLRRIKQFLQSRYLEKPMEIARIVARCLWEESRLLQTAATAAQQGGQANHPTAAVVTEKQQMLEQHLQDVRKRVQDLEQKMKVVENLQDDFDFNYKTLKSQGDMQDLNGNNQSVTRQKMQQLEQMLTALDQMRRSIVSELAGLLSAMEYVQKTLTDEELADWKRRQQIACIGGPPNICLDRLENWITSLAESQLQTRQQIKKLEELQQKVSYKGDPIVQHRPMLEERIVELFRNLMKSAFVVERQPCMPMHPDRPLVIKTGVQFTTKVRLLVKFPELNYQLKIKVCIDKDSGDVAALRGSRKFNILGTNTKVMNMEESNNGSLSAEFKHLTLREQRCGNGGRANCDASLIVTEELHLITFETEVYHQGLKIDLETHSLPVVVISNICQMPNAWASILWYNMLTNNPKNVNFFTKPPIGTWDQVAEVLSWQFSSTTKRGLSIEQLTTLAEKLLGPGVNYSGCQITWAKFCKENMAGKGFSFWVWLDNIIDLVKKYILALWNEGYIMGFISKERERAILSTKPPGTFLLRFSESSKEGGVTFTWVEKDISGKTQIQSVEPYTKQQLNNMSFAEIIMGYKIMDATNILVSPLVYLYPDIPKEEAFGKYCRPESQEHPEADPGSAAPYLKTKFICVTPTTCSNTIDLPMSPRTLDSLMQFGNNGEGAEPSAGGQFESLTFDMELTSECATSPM
Sequence of Heat shock factor protein 1 (Homo sapiens) (Q00613 whole entry, looked up): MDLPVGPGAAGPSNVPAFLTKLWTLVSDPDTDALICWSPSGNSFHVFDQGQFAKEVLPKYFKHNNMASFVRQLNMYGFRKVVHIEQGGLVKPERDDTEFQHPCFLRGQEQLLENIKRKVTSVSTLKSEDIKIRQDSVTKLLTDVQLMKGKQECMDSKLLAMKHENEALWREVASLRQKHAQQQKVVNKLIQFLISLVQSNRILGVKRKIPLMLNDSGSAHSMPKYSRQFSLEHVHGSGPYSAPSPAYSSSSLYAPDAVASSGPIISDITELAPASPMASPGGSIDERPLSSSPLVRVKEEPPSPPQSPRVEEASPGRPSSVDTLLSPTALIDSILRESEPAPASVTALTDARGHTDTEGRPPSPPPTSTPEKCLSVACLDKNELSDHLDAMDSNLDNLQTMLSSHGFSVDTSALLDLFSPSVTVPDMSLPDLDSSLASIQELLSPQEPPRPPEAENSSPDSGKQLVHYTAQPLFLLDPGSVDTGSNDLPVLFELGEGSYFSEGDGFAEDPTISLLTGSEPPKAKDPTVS
Sequence of Transcription factor Sp1 (Homo sapiens) (P08047 whole entry, looked up): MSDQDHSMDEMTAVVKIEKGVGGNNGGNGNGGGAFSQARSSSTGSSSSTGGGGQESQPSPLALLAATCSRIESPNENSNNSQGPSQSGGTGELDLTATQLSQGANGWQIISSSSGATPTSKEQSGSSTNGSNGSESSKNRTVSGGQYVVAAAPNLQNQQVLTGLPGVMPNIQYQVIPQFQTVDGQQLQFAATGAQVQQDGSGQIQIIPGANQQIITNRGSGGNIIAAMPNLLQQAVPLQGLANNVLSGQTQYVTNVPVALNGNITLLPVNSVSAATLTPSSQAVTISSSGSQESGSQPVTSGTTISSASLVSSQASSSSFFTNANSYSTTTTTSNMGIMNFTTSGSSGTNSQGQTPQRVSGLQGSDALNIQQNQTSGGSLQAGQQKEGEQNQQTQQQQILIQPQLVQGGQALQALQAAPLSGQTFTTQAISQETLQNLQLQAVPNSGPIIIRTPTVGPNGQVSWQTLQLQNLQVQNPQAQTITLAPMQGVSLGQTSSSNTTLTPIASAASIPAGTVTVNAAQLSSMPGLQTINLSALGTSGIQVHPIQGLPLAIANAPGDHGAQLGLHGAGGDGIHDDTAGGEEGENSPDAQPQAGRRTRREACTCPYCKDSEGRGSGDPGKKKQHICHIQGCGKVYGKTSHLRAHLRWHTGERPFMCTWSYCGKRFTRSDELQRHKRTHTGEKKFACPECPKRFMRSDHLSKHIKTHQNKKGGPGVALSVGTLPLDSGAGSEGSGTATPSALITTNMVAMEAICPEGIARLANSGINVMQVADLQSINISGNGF
Sequence of Paired box protein Pax-6 (Homo sapiens) (P26367 whole entry, looked up): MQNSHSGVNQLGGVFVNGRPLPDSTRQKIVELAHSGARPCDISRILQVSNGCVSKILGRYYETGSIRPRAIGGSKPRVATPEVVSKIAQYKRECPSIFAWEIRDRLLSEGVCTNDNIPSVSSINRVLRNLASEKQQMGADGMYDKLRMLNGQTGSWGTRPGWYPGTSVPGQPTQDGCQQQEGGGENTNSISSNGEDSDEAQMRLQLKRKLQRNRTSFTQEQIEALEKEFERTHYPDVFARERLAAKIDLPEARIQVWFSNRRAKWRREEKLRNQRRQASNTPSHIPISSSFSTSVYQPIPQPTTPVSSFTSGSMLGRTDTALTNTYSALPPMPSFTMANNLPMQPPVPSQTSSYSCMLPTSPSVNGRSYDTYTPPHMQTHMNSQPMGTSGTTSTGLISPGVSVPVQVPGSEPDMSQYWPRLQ
Sequence of Hypoxia-inducible factor 1-alpha (Homo sapiens) (Q16665 whole entry, looked up): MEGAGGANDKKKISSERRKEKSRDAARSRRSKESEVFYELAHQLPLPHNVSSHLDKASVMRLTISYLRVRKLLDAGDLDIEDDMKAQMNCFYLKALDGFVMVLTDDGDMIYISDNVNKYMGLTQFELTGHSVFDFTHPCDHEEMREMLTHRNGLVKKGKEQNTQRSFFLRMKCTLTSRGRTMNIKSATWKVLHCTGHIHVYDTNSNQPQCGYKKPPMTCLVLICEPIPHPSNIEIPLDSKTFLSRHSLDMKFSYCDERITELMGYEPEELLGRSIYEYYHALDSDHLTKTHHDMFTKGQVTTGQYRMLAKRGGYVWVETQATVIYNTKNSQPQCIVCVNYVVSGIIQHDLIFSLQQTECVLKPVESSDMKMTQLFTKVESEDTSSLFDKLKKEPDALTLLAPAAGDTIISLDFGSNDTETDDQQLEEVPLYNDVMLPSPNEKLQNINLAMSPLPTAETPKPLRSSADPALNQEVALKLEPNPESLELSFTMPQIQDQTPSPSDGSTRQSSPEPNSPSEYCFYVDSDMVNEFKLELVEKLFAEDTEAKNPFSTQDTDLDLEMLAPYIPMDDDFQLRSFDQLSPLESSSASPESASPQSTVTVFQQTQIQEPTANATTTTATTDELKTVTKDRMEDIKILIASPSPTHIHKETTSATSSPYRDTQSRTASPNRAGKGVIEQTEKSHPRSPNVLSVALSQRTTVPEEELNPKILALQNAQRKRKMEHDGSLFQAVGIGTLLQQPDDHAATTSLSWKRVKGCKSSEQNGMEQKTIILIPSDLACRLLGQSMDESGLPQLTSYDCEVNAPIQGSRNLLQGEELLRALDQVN

As usually defined, the AC50 is the concentration at which the activity in the assay is half-maximal. For `COC(C=C(C)CCC=C(C)C)OC`, the result in assay [1], in [2], in assay [3], in assay [4], in assay [5] and in [6] was inactive. Moreover, the molecule was classed as inactive in assay [7], in assay [8], in [9], in assay [11], in assay [12] and in assay [13]. Besides, the result in [14], in assay [15], in [16] and in assay [17] was inactive. The AC50 in assay [10] was 21.7 µM (active).
For `CCCCNS(=O)(=O)c1ccc(C)cc1`, the outcome in assay [1], in assay [2], in assay [3], in assay [4], in assay [5] and in assay [18] was inactive. The call in assay [6], in assay [7], in assay [19], in assay [9], in assay [11] and in assay [12] was inactive. Further, the call in assay [13], in assay [14], in [16] and in [17] was inactive. Moreover, the AC50 in assay [10] was 27.5 µM (active).
Consider `CC(C)CCCCCOC(=O)CS`, for which the molecule was classed as inactive in assay [1], in assay [2], in assay [3], in assay [4], in assay [5] and in assay [18]. In addition, the molecule was called inactive in assay [6], in assay [8], in [19], in [9], in assay [14] and in [15]. Besides, the molecule was classed as inactive in assay [16] and in assay [17]. In assay [10], the AC50 was 11.8 µM (active).
Take `CC(C)c1cc(C(C)C)cc(C(C)C)c1`: the AC50 in assay [1] is 146 µM (active); in assay [3], 176 µM (active); in assay [4], 162 µM (active); in [9] it was 159 µM (active); in [10] it was 52.1 µM (active); in [13], 159 µM (active). In addition, the results for the AC50 in [14] and in assay [15] were 145 µM (active) and 100 µM (active), respectively. For the same molecule, the call in assay [2], in [5], in assay [18], in assay [6], in assay [7] and in [8] was inactive. In addition, the molecule was classed as inactive in [11], in assay [12], in assay [16] and in assay [17].
For the molecule `CCCC(CC)c1ccccc1` (centres undefined), the call in assay [1], in [2], in assay [3], in assay [4], in assay [5] and in assay [6] was inactive. In addition, the molecule was called inactive in assay [7], in [8], in [19], in assay [9], in assay [12] and in assay [13]. Moreover, the result in assay [16] and in assay [17] was inactive. Moreover, the AC50 was 36.2 µM (active) in [10], 180 µM (active) in [14] and 164 µM (active) in assay [15].
Regarding `CC=C(C)C=CC=C(C)C`, the result in [1], in [2], in assay [3], in assay [4], in assay [5] and in [6] was inactive. The molecule was classed as inactive in assay [7], in assay [8], in assay [19], in assay [9], in assay [12] and in assay [13]. Also, the outcome in assay [14], in assay [15], in [16] and in assay [17] was inactive. Besides, the AC50 in [10] is 6.96 µM (active).
For `Oc1ccc(-c2ccccc2)c(Cl)c1`, the molecule was called inactive in assay [1], in [2], in assay [3], in assay [4], in assay [5] and in assay [6]. The outcome in assay [19], in [9], in assay [13], in assay [14], in [15] and in assay [17] was inactive. In addition, the AC50 in assay [18] was 8.12 µM (active); in [8] it was 52.9 µM (active); in [11] it was 33.4 µM (active); in assay [16] it was 54.5 µM (active).
In the case of `CCCCCC1=CCCC1=O`, the result in [1], in [2], in assay [3], in assay [5], in [6] and in [7] was inactive. Moreover, the call in [8], in assay [19], in assay [9], in assay [11], in assay [13] and in [14] was inactive. Also, the molecule was classed as inactive in [15], in assay [16] and in [17]. Besides, the AC50 was 148 µM (active) in assay [4] and 27.4 µM (active) in assay [10].
